TEAD-YAP block – TEAD-YAP interaction inhibition; HEK-TIYL cells, TEAD-Gal4/YAP UAS-luciferase luminescence; inhibition, % at 9.12 µM; 640,000 compounds, 1.4% hits; AID 1259422; in the data active = inhibition above about 32%;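 note: 0% = median of test compound wells and 100% = reference inhibitor wells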
GPR151 activ – human GPR151 activation; Q8TDV0; PathHunter beta-arrestin GPR151 cells, luminescence; activation, % at 11.2 µM; 650,000 compounds, 1% hits; AID 1508602; in the data active = activation above about 4.9%;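 note: 0% = median of compound wells and 100% = cells with positive control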
FBW7 act – human FBW7 E3 ligase activation, primary screen | AlphaScreen FBW7–phospho-cyclin E peptide binding, activator screen | 650,000 compounds, 0.13% hits | AID 1259310 | normalized activity (activation), % at 26.1 µM; in the data active = normalized activity above about 1.9%;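 note: purified mutant Fbw7 with reduced substrate affinity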
MITF primary – human MITF inhibition, primary screen; O75030; AlphaScreen MITF homodimerization, bead proximity signal; inhibition, % at 2.6 µM; 650,000 compounds, 0.91% hits; AID 1259374; in the data active = inhibition above about 50%;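 note: 0% = vehicle wells with protein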
The depositor's hits bear a star; ! = not confirmed by another sample. In the library only some 3.4% were active in any assay of this set; here they are far more common.

SMILES	TEAD-YAP block	GPR151 activ	FBW7 act	MITF primary
O=C1C(Nc2ccc(O)cc2)=C/C(=N/S(=O)(=O)c2cccc([N+](=O)[O-])c2)c2ccccc21	92*	-2	-1	28
COc1cccc(-c2cnc3c(NCC4CC4)nccn23)c1	-89	1	-1	14
CC1=NN(c2nc3ccccc3[nH]2)C(=O)C1CCC(C)C (stereo unspecified)	73*	-2	-1	31
CCOC(=O)c1sc(NC(=O)c2nn3c(C(F)(F)F)cc(-c4ccc(F)cc4)nc3c2Cl)c(C(=O)OCC)c1C	2	-1	0	16
CCCCc1ccc(-n2nnnc2SCC(=O)Nc2sccc2C(N)=O)cc1	37*	0	0	-2
Cc1ccc(NC(=S)N(CCN(C)C)Cc2cccs2)cc1Cl	-8	2	0	6
O=C(NCCc1ccccc1)c1ccc(OC2CCN(C(=O)Cn3cncn3)CC2)cc1	76*	0	0	0
Cc1ncc([N+](=O)[O-])n1S(=O)(=O)c1cccc2ccccc12	5	0	2.3*	0
O=C(Nc1ccc(F)cc1)/C(Cl)=C/c1ccccc1	-19	-3	1	7
Nc1ncnc(N/N=C/c2ccc(O)cc2O)c1[N+](=O)[O-]	-10	-3	-1	81*
COc1cccc(-n2cccc2C=O)c1	-1	-2	0	-1
COc1ccccc1C1SCCN1S(=O)(=O)c1ccc([N+](=O)[O-])cc1 (stereo unspecified)	6	1	4.4*	2
Cc1cnccc1NC(=O)c1cccs1	3	0	0	-16
Cc1cc(C)cc(NC(=O)C2C3C=CC4(O3)C2C(=O)N(C(C)c2ccccc2)C4C(=O)NC2CCCCC2)c1 (stereo unspecified)	-5	1	0	-14
COc1ccc(CCNCc2ccc(N3CCOCC3)cc2)cc1	2	3	0	53*
COc1cccc(OC)c1C(=O)Nc1nc2c(s1)CCCC2	-33	1	1	9
O=C(Nc1ccc(O)cc1)c1cc2ccccn2n1	56*	-3	0	6
Cc1cccc(N2C(=O)NC(=O)/C(=C\c3ccoc3)C2=O)c1	-4	-1	0	58*
CCCNc1nc(N2CCOCC2)nc2c1ncn2-c1ccsc1	50*	-1	-1	20
C=CCN=c1scc(-c2ccco2)n1/N=C/c1cccs1	34*	1	-1	22
Cc1ccc(Cl)cc1N1CCN(C(=O)c2coc(=O)c3ccccc23)CC1	61*	1	0	-10
CNC(=O)c1ccccc1Nc1ccnc(Nc2ccccn2)c1	76*	0	-1	5
COc1cc([N+](=O)[O-])cc(/C=N/NC(=O)c2ccc(F)cc2)c1O	54*	0	-1	63*
COc1ccc(CC(=O)c2ccc(O)cc2O)cc1	34*!	0	0	-4
Cc1sc2ncn(CC(=O)N3CCOCC3)c(=O)c2c1-c1ccc(F)cc1	-8	-1	0	3
SMILES	TEAD-YAP block	GPR151 activ	FBW7 act	MITF primary
O=[N+]([O-])c1ccc(Cl)c(-n2cnnn2)c1	59*	1	0	8
CSCCNC(=O)CC1C(=O)NCCN1C1Cc2ccccc2C1 (stereo unspecified)	-12	0	0	19
COc1cccc(/C=N/NC(=O)C(C)Nc2ccccc2C)c1O (stereo unspecified)	14	0	0	11
O=C(Nc1ccc(Nc2cc(-n3ccnc3)ncn2)cc1)c1cccc2ccccc12	34*	0	0	2
Cc1ccc(CNC(=O)c2ccc(NS(C)(=O)=O)cc2)cc1	-23	1	0	5
O=C(NCCCO)C(=O)NCC1OCCCN1S(=O)(=O)c1ccccc1 (stereo unspecified)	8	1	0	6
Cc1cccc(CN2CCN(Cc3ccccc3F)C(CCO)C2)n1 (stereo unspecified)	-2	2	0	0
O=C(OCCN1CCOCC1)c1ccc(O)c(O)c1	4	1	0	17
CC(C)=CCN1CCc2nnc(CNC(=O)c3ccccn3)n2CC1	0	0	0	3
COc1cc(CN2CCCCCCC2)cc(OC)c1O	-3	0	0	22
Cc1oc2c(c1C(=O)NCC1CCCO1)C(=O)c1ccccc1C2=O (stereo unspecified)	77*	-2	0	11
COc1ccc(-c2csc(NC(=O)c3ccc(C)cc3)c2C(=O)O)cc1	47*	0	0	4
COC(=O)c1ccc2nc(-c3ccc(F)cc3)cn2c1	42*	-9	0	3

From PubChem BioAssay
